Source: PubChem BioAssay (NCATS)
Records with an inconclusive call do not appear. Values without a mark were called inactive. Calls of active or inactive are those of the source. Calls follow the shape of the dose curve; as a rule, active = well fitted curve in either direction with a large enough effect (not every such curve was filed as active); inconclusive = small, poorly fitted or top-dose-only effect, or another doubt; inactive = flat fitted curve, though single readings scatter.

Target: Mitogen-activated protein kinase 10 (Mus musculus) (UniProt Q61831)
Experiment: JNK3 AlphaScreen Assay (AID 530);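 also: kinase came from lysate of stimulated human HepG2 cells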
Conditions: JNK3 lysate, c-Jun phosphorylation; series mostly up to 57.1 µM
Source text: NIH Chemical Genomics Center [NCGC]
NIH Molecular Libraries Screening Centers Network [MLSCN]
The c-jun N-terminal kinase (JNK) family are serine/threonine protein kinases that phosphorylate c-jun, a component of the transcription factor […] (AP-1). JNK kinases are members of the mitogen-activated protein kinase family including the extracellular regulated kinases and p38 kinases. Three JNK genes (JNK 1, 2, and 3) have been identified in humans so far. JNK1 and JNK2 have a broad distribution and JNK3 is primarily found in neuronal tissues and cardiac myocytes.
JNK3 has been under consideration as a target for the treatment of neurodegenerative disorders. […] JNK pathway is also involved in pathological process in a mouse model of Parkinson's disease (Xia et al., 2001).
Given these potential tissue distributions and links to neuroprotection, JNK3 inhibitors should provide useful investigational tools to study the role of this kinase in several diseases including, arthritis, stroke, myocardial infarction, ischemic injury and Parkinson's disease.
A homogeneous AlphaScreen is developed to measure the activity of JNK3. AlphaScreen is a two bead-based proximity-dependent chemical energy transfer luminescent assay platform. The phosphorylation of a biotinylated c-jun substrate by JNK3 can be detected with an antibody raised against phosphorylated c-jun. This process brings streptavidin donor beads and Protein-A acceptor beads to within a proximity range of <200 nm, and subsequently lead a chemical luminescent reaction upon exciting donor beads with 680 nm laser excitation light. Inhibition of JNK3 activity by small molecules and subsequent decrease in the antibody binding to biotinylated c-jun could attenuate or abolish this chemical luminescent reaction.
Yang DD, Kuan CY, Whitmarsh AJ, Rincon M, Zheng TS, Davis RJ, Rakic P and Flavell RA (1997) Absence of excitotoxicity-induced apoptosis in the hippocampus of mice lacking the Jnk3 gene. Nature 389:865-870. [PMID: 9349820]
Herdegen T, Claret FX, Kallunki T, Martin-Villalba A, Winter C, Hunter T, and Karin M (1998) Lasting N-terminal phosphorylation of c-Jun and activation of c-Jun N-terminal kinases after neuronal injury. J.Neurosci. 18:5124-5135. [PMID: 9651196]
Xia XG, Harding T, Weller M, Bieneman A, Uney JB and Schulz JB (2001) Gene transfer of the JNK interacting protein-1 protects dopaminergic neurons in the MPTP model of Parkinson's disease. Proc.Natl.Acad.Sci.U.S.A. 98:10433-10438.
NCGC Assay Protocol Summary:
GST-cJun (1-79) (Stratagene, La Jolla CA, #205145) was biotnylated by PerkinElmer (PerkinElmer-BioSignalInc. Montreal, Canada) and was detectable by the streptavidin Donor beads. Anti-(phospho)cJun (Ser73) antibody was from UpState (Charlottesvilles, VA, #06-659). JNK3-containing lysates were generated from HepG2 cells and pre-activated by interleukin1-beta and tumor necrosis factor alpha. All reagents were stored at -20 C before using. Phosphorylated biotinylated-GST-cJun was recognized by Anti-(phospho)cJun (Ser73) antibody and this process brings acceptor and donor beads together. Therefore JNK3 phosphorylation of cJun can be measured by Alpha reading by EnVision (PerkinElmer, Boston, MA).
The composition of kinase buffer was (in mM) 20 tris- HCl (pH 7.6) 10 MgCl2, 1 DTT, and 0.1 Na3VO4 and 0.01% Tween-20. Beads were diluted in detection buffer containing (in mM) 20 tris-HCl (pH 7.7), 20 NaCl and 80 EDTA and 0.3% BSA. The assay was performed at room temperature. All compounds were screened as titrations from 0.6 nM to 46 uM final concentration. The assay was performed in 1536-well format (white solid bottom and untreated) as follows:
Sequence,Parameter,Value,Description
1,Reagent,3 uL,Biotin-GST-cJun, Anti-(phospho)cJun and pre-activated JNK3-containing lysates
2,Compound,23 nL,Final concentration was 0.6nM to 46uM
3,Time,15 minutes,Room Temperature
4,Reagent,1 uL,ATP final concentration 10uM
6,Reagent,0.5 uL,2ng/well bead mixture
[…]
% is scaled to controls: 0 for no effect and ±100 for the full control effect.

| Compound | outcome | activity change, negative = inhibition |
| --- | --- | --- |
| O=C(Nc1cccc(F)c1)N1CCC2(CC1)CCN(C(=O)Oc1ccccc1)CC2 | inactive | – |
| C=CC(C)=O | inactive | – |
| O=C(O)CNCP(=O)(O)O | – | 1.05% [at 11.4 µM] |
| CC(=O)O[C@H]1C[C@@H](O[C@@H]2[C@H](C)O[C@H](O[C@@H]3[C@H](C)O[C@H](O[C@@H]4CC[C@@]5(C)[C@@H](CC[C@]6(C)[C@]5(C)C[C@H](O)[C@]5(C)[C@@H](C7=CC(=O)OC7)CC[C@@]56O)C4)C[C@@H]3O)C[C@@H]2O)O[C@@H](C)[C@H]1O[C@H]1O[C@@H](CO)[C@@H](O)[C@@H](O)[C@@H]1O | inactive | – |
| CCOP(=S)(OCC)SCSC(C)(C)C | inactive | – |
| CCOP(=S)(OCC)Oc1ccc([N+](=O)[O-])cc1 | inactive | – |
| CN1Cc2c(ccc3c2OCO3)[C@@H]2[C@@H](O)Cc3cc4c(cc3[C@@H]21)OCO4 | inactive | – |
| OCC1CO1 (stereo not given) | inactive | – |
| O=C(Nc1ccccc1)N1CC[C@@]2(CCCNC2)C1 | inactive | – |
| Clc1nc(Cl)nc(Nc2ccccc2Cl)n1 | inactive | – |
| CCN1C[C@]2(C)CC[C@H](OC)[C@@]34[C@@H]2[C@H](OC(C)=O)[C@]2(OCO[C@@]25C[C@@H](OC)[C@@H]2C[C@@]3(O)[C@H]5[C@@H]2OC)[C@H]14 | inactive | – |
| CN1[C@H]2CC(=O)C[C@@H]1[C@@H](O)C2 | inactive | – |
| Oc1ccc(Cl)cc1Cl | inactive | – |
| C[C@H]1CC[C@@]2(NC1)O[C@@H]1C[C@H]3[C@@H]4CC=C5C[C@@H](O)CC[C@]5(C)[C@@H]4CC[C@]3(C)[C@@H]1[C@@H]2C | inactive | – |
| O=C(Nc1cccc(F)c1)N1CC2(CCN(C(=O)Oc3ccccc3)CC2)C1 | inactive | – |
| CN=C=S | inactive | – |
| CC1=C2[C@@H]3OC(=O)[C@@H](C)[C@@H]3CC[C@]2(C)C=CC1=O | inactive | – |
| C=C(C)[C@H]1[C@H]2OC(=O)[C@@H]1[C@]1(O)C[C@H]3O[C@]34C(=O)O[C@H]2[C@@]14C | inactive | – |
| Cc1ccc(O)c(C)c1 | inactive | – |
| O=C1C=C2C=C[C@H]3C[C@@]2(O1)[C@H]1CCCCN31 | inactive | – |

| Compound | outcome | activity change, negative = inhibition |
| --- | --- | --- |
| COc1cc(C=C(C#N)C#N)cc(O)c1O | inactive | – |
| CC[C@]1(c2cccc(O)c2)CCCCN(C)C1 | inactive | – |
| ClC(Cl)=C(Cl)C(Cl)=C(Cl)Cl | inactive | – |
| O=C1NC(=S)NC(=O)C1=Cc1cccc2cc3ccccc3cc12 | – | -7.37% [at 11.4 µM] |
| CCCCCCCC(=O)Cl | inactive | – |
| CCN1C[C@@]2(COC)[C@H]3[C@@H](OC)[C@H]4C1[C@@]3([C@H](OC)C[C@@H]2O)[C@H]1C[C@@]2(O)[C@@H](OC(=O)c3ccccc3)[C@@H]1[C@@]4(OC(C)=O)[C@H](O)[C@@H]2OC | inactive | – |
| C=C[C@]12CN(C)[C@H]3C1[C@@]1(C(=O)Nc4ccccc41)[C@H]1C[C@H]2[C@H]3CO1 | inactive | – |
| NNCc1cccc(O)c1 | inactive | – |
| CC(C)c1c(CN(C)[C@@H](C)Cc2ccccc2)n(C)n(-c2ccccc2)c1=O | inactive | – |
| Cc1ccc([N+](=O)[O-])cc1C | inactive | – |
| O=[N+]([O-])O[C@H]1CO[C@H]2[C@H]1OC[C@@H]2O[N+](=O)[O-] | inactive | – |
| CO[C@H]1C=C2CCN(C)[C@@H]2[C@@H]2c3cc4c(cc3C(=O)O[C@H]21)OCO4 | inactive | – |
| CC(=O)OCC(=O)[C@@H]1CC[C@H]2[C@H]3CC[C@H]4C[C@@H](O)CC[C@]4(C)[C@@H]3C(=O)C[C@@]12C | inactive | – |
| N#C/C(=C\c1ccc(O)c(O)c1)C(N)=S | inactive | – |
| CN(C)[C@@H]1C(=O)C(C(N)=O)=C(O)[C@]2(O)C(=O)C3=C(O)c4c(O)ccc(Cl)c4[C@](C)(O)[C@H]3C[C@@H]12 | inactive | – |
| CC(C)(C)OOC(C)(C)C | inactive | – |
| COc1cc2c(cc1O)[C@H]1Cc3ccc(OC)c(O)c3CN1CC2 | inactive | – |
| Clc1ccc(CO[C@@H](Cn2ccnc2)c2ccc(Cl)cc2Cl)cc1 | inactive | – |
| CS(=N)(=O)CC[C@@H](N)C(=O)O (stereo not given in full) | inactive | – |
| O=C(Oc1ccccc1)N1CCC2(CCCN(Cc3nccs3)C2)CC1 | inactive | – |
